RORgamma inh: qHTS for inhibitors of ROR gamma transcriptional activity | AID 2551, 2010 | Potency, µM (titrated, usually from 53.6 µM), for the others: at the highest dose activity change, negative = inhibition, hits mostly inhibitors | Drosophila S2 Gal4-RORgamma UAS-luciferase reporter, 20 h | 5.4% of 310,000 active; further: potency means the concentration at half of the fitted maximal effect; nearly all actives have a fitted effect of over 60% in size
Target sequence (P51450 whole entry, looked up, the tested form may be a part): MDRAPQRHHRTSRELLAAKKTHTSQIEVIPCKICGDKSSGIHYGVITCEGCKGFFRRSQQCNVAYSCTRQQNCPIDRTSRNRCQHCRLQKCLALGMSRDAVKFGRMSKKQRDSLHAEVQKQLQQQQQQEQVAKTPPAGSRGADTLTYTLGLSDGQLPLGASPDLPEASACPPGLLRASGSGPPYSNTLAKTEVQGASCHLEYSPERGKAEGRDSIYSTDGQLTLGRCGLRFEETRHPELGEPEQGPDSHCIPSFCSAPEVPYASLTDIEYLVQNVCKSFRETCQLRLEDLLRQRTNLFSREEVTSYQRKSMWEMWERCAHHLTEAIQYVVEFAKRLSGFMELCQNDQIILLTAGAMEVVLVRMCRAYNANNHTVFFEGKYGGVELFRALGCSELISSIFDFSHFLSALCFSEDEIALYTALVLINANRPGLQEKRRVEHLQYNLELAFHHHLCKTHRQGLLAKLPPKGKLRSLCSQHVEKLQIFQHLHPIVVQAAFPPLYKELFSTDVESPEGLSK
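ROR gamma transcriptional activity was tracked as Gal4-UAS luciferase output in stably transfected Drosophila Schneider cells, with compound added 1 hr before 700 uM copper sulfate induction and a 20 hr ambient-temperature incubation.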
LDHA block: qHTS assay for inhibitors of human lactate dehydrogenase. L-lactate dehydrogenase A chain (Homo sapiens), P00338. purified LDHA, NADH/diaphorase-resazurin fluorescence; active compounds read low. activity change, % (values are at about 110 or 230 µM). 0.15% of 480,000 active. AID 1347041, 2019; in the data active means activity change below about -30%; inconclusive means mostly about -25% to -30%;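 further: plate controls were DMSO wells for no effect and wells without enzyme for full effect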
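LDH5 2 nM; NADH 0.06 mM, pyruvate 0.2 mM; 200 mM Tris pH 7.4, EDTA, Tween-20; 5 min RT. Detection: diaphorase 0.133 mg/mL + resazurin 37 µM, fluorescence ex540/em590 at 0 and 20 min; normalized to enzyme-free and DMSO wells.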
Gal4-VP16 FLuc: VP16 counterscreen qHTS for inhibitors of ROR gamma transcriptional activity | Drosophila S2 Gal4-VP16 UAS-luciferase, luminescence, 20 h | Potency, µM (series often up to 53.6 µM), for the others: at the highest dose activity, negative = inhibition, usual class: inhibitors | 3.5% of 310,000 active;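 further: Gal4-VP16 expression switched on by copper sulfate through the metallothionein promoter; potency means the concentration at half of the fitted maximal effect; nearly all actives have a fitted effect of over 50% in size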
DT40 TDP1 CPT: qHTS for Inhibitors of human tyrosyl-DNA phosphodiesterase 1 (TDP1): qHTS in cells in presence of CPT; chicken DT40 Tdp1-/-;hTDP1 cells + 20 nM CPT, ATP luminescence, 48 h; Potency, µM (titrated, usually from 46.2 µM), for inactives: at the highest dose activity change, negative = growth inhibition, actives largely listed as inhibitors; 12% of 420,000 active; further: potency means the concentration at half of the fitted maximal effect; nearly all actives have a fitted effect of over 55% in size
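Cell growth measured by CellTiter-Glo luminescence after a minimum 48 h, 37 C compound exposure with 20 nM CPT in Tdp1-knockout DT40 cells stably expressing hTDP1, seeded 400/well; qHTS titration format.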
IL-1B inflam inh: qHTS for Inhibitors of Inflammasome Signaling: IL-1-beta AlphaLISA Primary Screen; AID 743279, 2014; 4.7% of 360,000 active; THP-1 LPS/ATP IL-1B secretion, AlphaLISA, 16 h; active compounds read low; activity change, % at 57.5 µM; in the data active means activity change below about -50%; inconclusive means mostly about -30% to -49%
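THP-1 cells pretreated 1 hr with compounds (up to 57.5 uM final), then stimulated with LPS (250 ng/mL final) plus ATP (1.25 mM final); secreted IL-1B measured by AlphaLISA after 16 hr, decreased signal indicating inhibition.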
TDP1 cell noCPT: qHTS for Inhibitors of human tyrosyl-DNA phosphodiesterase 1 (TDP1): qHTS in cells in absence of CPT. DT40 Tdp1-/- hTDP1 cells, no CPT, ATP luminescence, 48 h. Potency, µM (top dose mostly 46.2 µM), without a hit: at the top dose activity change, negative = growth inhibition, usual class: inhibitors. 15% of 420,000 active. AID 686978, 2013; further: potency means the concentration at half of the fitted maximal effect; nearly all actives have a fitted effect of over 55% in size
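Stably hTDP1-transfected Tdp1-null chicken DT40 cells were treated with library compounds minus camptothecin and grown for at least 48 hr at 37 °C, after which cellular ATP was quantified by luminescence.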
Starred values were filed as active, the others as inactive; ? = inconclusive; / = not tested or not shown; [ ] = remark or other dose. In the library only some 18% were active in any assay of this set; here they are far more common. Unless noted, the call rests on the fitted dose curve; in most records, active means well fitted curve in the direction sought with a large enough effect; inconclusive means small, poorly fitted or top-dose-only effect, or another doubt; inactive means no such curve, though single readings can be large; an effect the other way counts as inactive or inconclusive. Unless noted, on the % scale 0 is the no-effect control and ±100 the full control effect.

SMILES	RORgamma inh	LDHA block	Gal4-VP16 FLuc	DT40 TDP1 CPT	IL-1B inflam inh	TDP1 cell noCPT
COc1ccc(C[C@H]2CN3C(=NC[C@@H]3C(C)C)N2CCNC(=O)CCC2CCCCC2)cc1	-5%	-3	-8%	8.2µM*	-56*	7.3µM*
O=C(NCCc1ccc(F)cc1)c1ccc([N+](=O)[O-])cc1	-2%	-3	-11%	-16%	-8	-10%
CNc1nnc(Sc2ncccc2[N+](=O)[O-])s1	-35%	-5	11%	8.2µM*	/	16µM*
CCc1ccc(OCC2c3cc(OC)c(OC)cc3CCN2C(=S)NC)cc1 (configuration not stated)	11µM*	-3	6%	?	0	?
CC(Cc1c[nH]c2ccccc12)C(=O)Nc1ccc(F)cc1 (configuration not stated)	/	3	/	/	/	/
COc1ccc2c(Cl)cc(NC(=O)Nc3c(C)cccc3C)nc2c1	/	-3	/	13µM*	11	18µM*
CCOC(=O)c1c(S(=O)(=O)NCC(=O)N2CCCC2)c(C)n(C)c1C	/	-12	/	/	/	/
CCCCn1nnnc1C(CCc1ccccc1)N1CCN(C/C=C/c2ccccc2)CC1 (configuration not stated)	/	2	/	?	?	23µM*
Cc1cccc(C(=O)NCCc2c[nH]c3ccccc23)c1C	/	0	/	/	/	/
COCCNC(=O)/C(C#N)=C/c1cc(C(C)C)c(OC)cc1C	25%	-2	20%	?	-71*	?
CN(C)c1ccc(C(=N)c2ccc(N(C)C)cc2)cc1	-16%	/	23%	/	/	/
CN(CC(=O)Nc1cccc(F)c1)C(=O)c1cn(-c2ccccc2)nc1-c1cccs1	/	-1	/	?	-5	13µM*
CCc1cc(=O)oc2c(C)c(OCC(=O)NCCCN(C)C)ccc12	/	14	/	/	/	/
O=C(NC(=S)NC1CCCCC1)c1ccccc1	5µM*	4	7.1µM*	-28%	21	?
COc1ccc(CCN2C(=O)N(c3ccc(F)cc3)C(=O)C2CC(=O)Nc2ccc(F)c(F)c2)cc1 (configuration not stated)	/	1	/	12µM*	/	21µM*
CCOc1ccc(-n2c(CCc3ccccc3)n[nH]c2=S)cc1	?	-4	?	?	5	?
COc1cc(-c2nc3ccc(Cl)cn3c2Nc2ccc3c(c2)OCO3)ccc1O	/	7	/	15µM*	/	13µM*
Cc1ccc(C(CNC(=O)c2cc(-c3ccc4c(c3)OCCO4)on2)N2CCN(C)CC2)o1 (configuration not stated)	/	-12	/	/	/	/
COc1cc(OC)cc(C(=O)NCCN2C(=O)S/C(=C\c3cccs3)C2=O)c1	?	-11	-11%	16µM*	-23	16µM*
O=C(Cc1cccc(NC(=O)C2CCCN(C(=O)CCc3ccccc3)C2)c1)Nc1ccc(C(=O)N2CCCCC2)cc1 (configuration not stated)	/	0	/	29µM*	-108*	23µM*
COc1cccc(-c2cncnc2NCCc2cnc[nH]2)c1	-32%	/	2%	2.6µM*	/	?
O=C(c1ccco1)N(CCc1ccccc1)Cc1cccs1	/	23	/	/	/	/
Oc1cc(-n2cccn2)c(O)cc1-n1cccn1	?	21	13µM*	5.8µM*	-3	4.1µM*
COc1ccc(S(=O)(=O)N2Cc3ccccc3CC2C(=O)Nc2cccc(C)c2)cc1OC (configuration not stated)	/	-2	/	?	/	9.2µM*
CCOc1cc(C=NNC(=O)c2cccc(S(=O)(=O)N3CCCC3)c2)ccc1O	/	3	/	-29%	-2	?
SMILES	RORgamma inh	LDHA block	Gal4-VP16 FLuc	DT40 TDP1 CPT	IL-1B inflam inh	TDP1 cell noCPT
O=C(/C=C/c1ccc(O)cc1)c1cccs1	14µM*	9	-3%	24µM*	/	24µM*
COc1ccc(N2CCN(CCCNC(=O)CCCn3c(=O)[nH]c4ccsc4c3=O)CC2)cc1	7%	-3	-3%	-11%	-1	-9%
O=C(CC1C(=O)NCCN1C(=O)CN1CCN(CCO)CC1)Nc1ccc(F)cc1 (configuration not stated)	/	12	/	/	/	/
O=C(C[C@@H]1C[C@H]2c3cc(NC(=O)c4cccnc4)ccc3O[C@H]2[C@H](CO)O1)NCc1ccc(Oc2ccccc2)cc1	/	1	/	13µM*	75	5.8µM*
CCC1CCCCN1S(=O)(=O)c1ccccc1[N+](=O)[O-] (configuration not stated)	1%	-4	2%	21µM*	2	23µM*
Cc1cccc(OCc2nc(C#N)c(NCCc3ccccc3)o2)c1	/	7	/	/	/	/
CCOC(=O)c1cc(-c2ccc(C)cc2)n(CC(=O)NC2CCCCCC2)c1C	/	-6	/	23µM*	/	?
COc1ccc(NC(=O)CC2C(=O)N(c3ccccc3)C(=O)N2CCc2cccs2)cc1 (configuration not stated)	36%	-2	14%	-21%	-29	1%
COc1ccc2cc(-c3nc(-c4cccc(OC)c4OC)no3)c(=O)oc2c1	/	1	/	/	/	/
Cc1ccc(-c2noc(N=O)c2NO)cc1	0.71µM*	5	0.63µM*	21µM*	-96*	23µM*
CCNc1nc(-c2cc(C)n(-c3cc(C)on3)c2C)cs1	/	2	/	/	/	/
Cc1ccc(C(=O)NC(=S)NNC(=O)c2cccc([N+](=O)[O-])c2)cc1	4.5µM*	1	7.1µM*	?	34	?
Nc1nc(CN2CCN(c3ccccc3F)CC2)nc(Nc2ccccc2)n1	?	-1	7%	23µM*	-7	?
Cc1ccc2[nH]c(=O)c3cc(C(=O)N(CCCOC(C)C)Cc4ccco4)sc3c2c1	19%	-5	4%	23µM*	22	12µM*
Cc1cc(C)c(OCCOCCN2CCN(C)CC2)c(Cl)c1	13%	-22	-7%	-28%	1	?
O=C(CNC(=S)NC(=O)c1ccccc1Br)c1ccccc1	20%	-6	-5%	-6%	16	-8%
O=C(Cc1ccc(Cl)c(Cl)c1)Nc1ccccc1N1CCOCC1	33%	1	3%	23µM*	19	?
COc1ccc(C(=O)N/N=C/c2cc3ccccc3[nH]c2=O)cc1	-28%	-3	2%	-19%	5	7%
